Test results published in PubChem BioAssay AID1159580 (chemical genetic matrix, 2015).
The whole screen tested about 5,500 compounds, of which about 2,000 (36%) were called active. Inconclusive results (about 18%) are left out. Cut-off read from the data, not from the text of the source: active = normalized growth mostly below about 0.91 (no sharp cut-off); inconclusive = no clear call, values can overlap the other calls; inactive = mostly above about 0.92. The list shows a part of the results.

Assay: chemical genetic growth profiling, strain panel (AID 1159580);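 note: tested at 20 µM; growth read once vehicle control cultures reached saturation at 30 °C; 1 = growth at the plate median or of vehicle wells; lower values mean less growth of the strain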
Conditions: growth OD
[1] = S. cerevisiae deletion strains, locus YAR019C, strain CDC15, hits give low values
[2] = S. cerevisiae deletion strains, locus YBL105C, strain PKC1, hits give low values
[3] = S. cerevisiae deletion strains, locus YBR135W, strain CKS1, hits give low values
[4] = S. cerevisiae deletion strains, locus YBR136W, strain MEC1, hits give low values
[5] = S. cerevisiae deletion strains, locus YBR160W, strain CDC28, hits give low values
[6] = S. cerevisiae deletion strains, locus YDL017W, strain CDC7, hits give low values
[7] = S. cerevisiae deletion strains, locus YDL028C, strain MPS1, hits give low values
[8] = S. cerevisiae deletion strains, locus YDL101C, strain DUN1, hits give low values
[9] = S. cerevisiae deletion strains, locus YDL108W, strain KIN28, hits give low values
[10] = S. cerevisiae deletion strains, locus YDL132W, strain cdc53, hits give low values
[11] = S. cerevisiae deletion strains, locus YDL214C, strain PRR2, hits give low values
[12] = S. cerevisiae deletion strains, locus YDR052C, strain DBF4, hits give low values
[13] = S. cerevisiae deletion strains, locus YDR054C, strain cdc34, hits give low values
[14] = S. cerevisiae deletion strains, locus YDR226W, strain ADK1, hits give low values
[15] = S. cerevisiae deletion strains, locus YDR477W, strain SNF1, hits give low values
[16] = S. cerevisiae deletion strains, locus YER123W, strain YCK3, hits give low values
[17] = S. cerevisiae deletion strains, locus YER133W, strain GLC7, hits give low values
[18] = S. cerevisiae deletion strains, locus YFL009W, strain cdc4, hits give low values
[19] = S. cerevisiae deletion strains, locus YFL029C, strain CAK1, hits give low values
[20] = S. cerevisiae deletion strains, locus YFR003C, strain YPI1, hits give low values
[21] = S. cerevisiae deletion strains, locus YFR019W, strain FAB1, hits give low values
[22] = S. cerevisiae deletion strains, locus YFR028C, strain CDC14, hits give low values
[23] = S. cerevisiae deletion strains, locus YGR040W, strain KSS1, hits give low values
[24] = S. cerevisiae deletion strains, locus YGR052W, strain FMP48, hits give low values
[25] = S. cerevisiae deletion strains, locus YGR092W, strain DBF2, hits give low values
[26] = S. cerevisiae deletion strains, locus YHR030C, strain SLT2, hits give low values
[27] = S. cerevisiae deletion strains, locus YHR079C, strain IRE1, hits give low values
[28] = S. cerevisiae deletion strains, locus YHR082C, strain KSP1, hits give low values
[29] = S. cerevisiae deletion strains, locus YHR205W, strain SCH9, hits give low values
[30] = S. cerevisiae deletion strains, locus YIL147C, strain SLN1, hits give low values
[31] = S. cerevisiae deletion strains, locus YJL095W, strain BCK1, hits give low values
[32] = S. cerevisiae deletion strains, locus YJL128C, strain PBS2, hits give low values
[33] = S. cerevisiae deletion strains, locus YJL157C, strain FAR1, hits give low values
[34] = S. cerevisiae deletion strains, locus YJR016C, strain ILV3, hits give low values
[35] = S. cerevisiae deletion strains, locus YJR066W, strain TOR1 (second series), hits give low values
[36] = S. cerevisiae deletion strains, locus YJR066W, strain TOR1, hits give low values
[37] = S. cerevisiae deletion strains, locus YKL048C, strain ELM1, hits give low values
[38] = S. cerevisiae deletion strains, locus YKL067W, strain YNK1, hits give low values
[39] = S. cerevisiae deletion strains, locus YKL101W, strain HSL1, hits give low values
[40] = S. cerevisiae deletion strains, locus YKL193C, strain SDS22, hits give low values
[41] = S. cerevisiae deletion strains, locus YKL203C, strain TOR2, hits give low values
[42] = S. cerevisiae deletion strains, locus YLR113W, strain HOG1, hits give low values
[43] = S. cerevisiae deletion strains, locus YLR133W, strain CKI1, hits give low values
[44] = S. cerevisiae deletion strains, locus YLR403W, strain SFP1, hits give low values
[45] = S. cerevisiae deletion strains, locus YML070W, strain DAK1, hits give low values
[46] = S. cerevisiae deletion strains, locus YMR001C, strain CDC5, hits give low values
[47] = S. cerevisiae deletion strains, locus YMR205C, strain PFK2 (second series), hits give low values
[48] = S. cerevisiae deletion strains, locus YMR277W, strain FCP1, hits give low values
[49] = S. cerevisiae deletion strains, locus YNL006W, strain LST8, hits give low values
[50] = S. cerevisiae deletion strains, locus YNL020C, strain ARK1, hits give low values
[51] = S. cerevisiae deletion strains, locus YNL161W, strain CBK1, hits give low values
[52] = S. cerevisiae deletion strains, locus YNL183C, strain NPR1, hits give low values
[53] = S. cerevisiae deletion strains, locus YNL207W, strain RIO2, hits give low values
[54] = S. cerevisiae deletion strains, locus YNL222W, strain SSU72, hits give low values
[55] = S. cerevisiae deletion strains, locus YNL307C, strain MCK1 (second series), hits give low values
[56] = S. cerevisiae deletion strains, locus YOL078W, strain AVO1, hits give low values
[57] = S. cerevisiae deletion strains, locus YOL136C, strain PFK27, hits give low values
[58] = S. cerevisiae deletion strains, locus YOR061W, strain CKA2, hits give low values
[59] = S. cerevisiae deletion strains, locus YOR119C, strain RIO1, hits give low values
[60] = S. cerevisiae deletion strains, locus YOR231W, strain MKK1, hits give low values
[61] = S. cerevisiae deletion strains, locus YOR329C, strain SCD5, hits give low values
[62] = S. cerevisiae deletion strains, locus YPL031C, strain PHO85, hits give low values
[63] = S. cerevisiae deletion strains, locus YPL153C, strain RAD53, hits give low values
[64] = S. cerevisiae deletion strains, locus YPL204W, strain HRR25, hits give low values
[65] = S. cerevisiae deletion strains, locus YPL209C, strain IPL1, hits give low values
[66] = S. cerevisiae deletion strains, locus YPL256C, strain CLN2, hits give low values
[67] = S. cerevisiae deletion strains, locus YPR025C, strain CCL1, hits give low values
[68] = S. cerevisiae deletion strains, locus YPR106W, strain ISR1, hits give low values
[69] = S. cerevisiae deletion strains, locus YPR111W, strain DBF20, hits give low values
[70] = S. cerevisiae deletion strains, strain NNK1, hits give low values
[71] = S. cerevisiae deletion strains, strain TSCII, hits give low values
[72] = S. cerevisiae deletion strains, locus YDR150W, strain NUM1, hits give low values
[73] = S. cerevisiae deletion strains, locus YNL153C, strain GIM3, hits give low values
[74] = S. cerevisiae deletion strains, locus YPL055C, strain LGE1, hits give low values

Measured: normalized growth

O=C1/C(=C/c2ccccn2)CCc2ccccc21
active: [42] 0.742
inactive: [1] 0.923 | [2] 0.944 | [3] 0.95 | [4] 0.929 | [5] 0.957 | [6] 0.954 | [7] 0.94 | [8] 0.948 | [9] 0.936 | [10] 0.936 | [11] 0.927 | [12] 0.96 | [13] 0.937 | [14] 0.948 | [15] 0.897 | [16] 0.814 | [17] 0.897 | [18] 0.929 | [19] 0.912 | [20] 0.954 | [21] 0.951 | [22] 0.935 | [23] 0.837 | [24] 0.919 | [25] 0.813 | [26] 0.88 | [27] 0.869 | [28] 0.921 | [29] 0.878 | [30] 0.939 | [31] 0.863 | [32] 0.937 | [33] 0.939 | [34] 0.94 | [35] 0.633 | [36] 0.855 | [37] 0.952 | [38] 0.928 | [39] 0.922 | [40] 0.937 | [41] 0.912 | [43] 0.935 | [44] 0.869 | [45] 0.896 | [46] 0.944 | [47] 0.948 | [48] 0.939 | [49] 0.967 | [50] 0.948 | [51] 0.941 | [52] 0.84 | [53] 0.943 | [54] 0.942 | [55] 0.913 | [56] 0.935 | [57] 0.919 | [58] 0.934 | [59] 0.91 | [60] 0.875 | [61] 0.948 | [62] 0.874 | [63] 0.883 | [64] 0.862 | [65] 0.944 | [66] 0.861 | [67] 0.945 | [68] 0.96 | [69] 0.955 | [70] 0.967 | [71] 0.93

Oc1ccc(-c2nc(-c3ccc(F)cc3)c(-c3ccncc3)[nH]2)cc1
inactive: S. cerevisiae deletion strains, locus YAL040C, strain CLN3, hits give low values 0.975 | S. cerevisiae deletion strains, locus YCL061C, strain MRC1 (second series), hits give low values 1.01 | [72] 1 | S. cerevisiae deletion strains, locus YER002W, strain NOP16, hits give low values 1 | S. cerevisiae deletion strains, locus YMR307W, strain GAS1, hits give low values 1.02 | [73] 0.999 | S. cerevisiae deletion strains, locus YNL175C, strain NOP13, hits give low values 1.03 | S. cerevisiae deletion strains, locus YNL197C, strain WHI3, hits give low values 1.02 | S. cerevisiae deletion strains, locus YNL224C, strain SQS1, hits give low values 1.02 | S. cerevisiae deletion strains, locus YOR083W, strain WHI5 (second series), hits give low values 1.03 | [74] 1.02

O=S(=O)(Oc1cc(Cl)cc(Cl)c1)c1cccc(S(=O)(=O)Oc2cc(Cl)cc(Cl)c2)c1
inactive: S. cerevisiae deletion strains, locus YAL013W, strain DEP1, hits give low values 1.01 | S. cerevisiae deletion strains, locus YBR229C, strain ROT2, hits give low values 1.01 | S. cerevisiae deletion strains, locus YCL061C, strain MRC1, hits give low values 1.01 | [8] 1.01 | S. cerevisiae deletion strains, locus YDL134C, strain PPH21, hits give low values 1.01 | [72] 1 | S. cerevisiae deletion strains, locus YEL061C, strain CIN8, hits give low values 1.01 | S. cerevisiae deletion strains, locus YGR078C, strain PAC10, hits give low values 1.02 | [26] 1.04 | S. cerevisiae deletion strains, locus YHR087W, strain rtc3, hits give low values 0.996 | S. cerevisiae deletion strains, locus YJR043C, strain POL32, hits give low values 1 | S. cerevisiae deletion strains, locus YJR075W, strain HOC1, hits give low values 0.988 | S. cerevisiae deletion strains, locus YLR039C, strain RIC1, hits give low values 1.1 | S. cerevisiae deletion strains, locus YLR058C, strain SHM2 (second series), hits give low values 0.998 | S. cerevisiae deletion strains, locus YLR085C, strain ARP6, hits give low values 1.06 | S. cerevisiae deletion strains, locus YLR262C, strain YPT6, hits give low values 1.02 | S. cerevisiae deletion strains, locus YML094W, strain GIM5, hits give low values 1.01 | S. cerevisiae deletion strains, locus YMR219W, strain ESC1, hits give low values 0.998 | S. cerevisiae deletion strains, locus YMR263W, strain SAP30, hits give low values 0.992 | [73] 1.01 | S. cerevisiae deletion strains, locus YNL298W, strain CLA4 (second series), hits give low values 1.07 | S. cerevisiae deletion strains, locus YNL322C, strain KRE1, hits give low values 1.01 | S. cerevisiae deletion strains, locus YNR030W, strain Alg12, hits give low values 1.01 | S. cerevisiae deletion strains, locus YOL006C, strain TOP1, hits give low values 1.06 | [74] 1.01 | S. cerevisiae deletion strains, locus YPL241C, strain CIN2, hits give low values 1.03 | S. cerevisiae deletion strains, locus YPR135W, strain CTF4, hits give low values 1.01 | S. cerevisiae strains, strain wild type, hits give low values 1.04

O=S(=O)(CS(=O)(=O)Oc1ccc(Cl)c(Cl)c1)Oc1ccc(Cl)c(Cl)c1
inactive: [1] 0.95 | [2] 0.944 | [3] 0.947 | [4] 0.946 | [5] 0.946 | [6] 0.937 | [7] 0.946 | [8] 0.971 | [9] 0.937 | [10] 0.968 | [11] 0.986 | [12] 0.937 | [13] 0.932 | [14] 0.913 | [15] 0.966 | [16] 0.989 | [17] 0.969 | [18] 0.931 | [19] 0.95 | [20] 0.944 | [21] 0.946 | [22] 0.97 | [23] 0.983 | [24] 1.02 | [25] 0.905 | [27] 0.918 | [28] 1.03 | [29] 0.756 | [30] 0.943 | [31] 0.935 | [32] 0.969 | [33] 0.959 | [34] 0.951 | [35] 0.994 | [36] 1.03 | [37] 0.963 | [38] 0.983 | [39] 0.981 | [40] 0.944 | [41] 1.05 | [42] 0.962 | [43] 0.961 | [44] 0.823 | [45] 0.991 | [46] 0.94 | [47] 0.972 | [48] 0.949 | [49] 0.967 | [50] 0.955 | [51] 0.949 | [52] 1.09 | [53] 0.941 | [54] 0.955 | [55] 0.961 | [56] 0.946 | [57] 0.949 | [58] 0.984 | [59] 1.05 | [60] 1.07 | [61] 0.951 | [62] 0.948 | [63] 0.974 | [64] 0.945 | [65] 0.949 | [66] 0.945 | [67] 0.956 | [68] 0.942 | [69] 0.938 | [70] 0.956 | [71] 0.945
active: [26] 0.85
